PubChem BioAssay (NCI)
Compounds without any hit were thinned out: in the full panel of roughly 79,000, 15% have a hit. Cut-off read from the data, not from the text of the source: active = growth inhibition above about 70%; inactive = the rest.

Key:
[1] = NCI Yeast Anticancer Drug Screen. Data for the rad50 strain (AID 155);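 note: 0% = growth of vehicle-only cultures of the same strain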; settings: S. cerevisiae rad50 strain growth inhibition; at 50.0 µM; stronger effect = higher value
Method in brief: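 Vehicle-treated cultures provide the reference for the growth inhibition reported for compound-exposed, repair-deficient yeast.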

[2] = NCI Yeast Anticancer Drug Screen. Data for the mec2-1 strain (AID 157); settings: S. cerevisiae mec2-1 strain, at 50.0 µM, stronger effect = higher value
Method in brief: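 mec2-1 yeast strain, carrying an alteration in DNA damage repair or cell cycle control, was exposed to compounds; growth inhibition was measured relative to vehicle-treated controls.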

[3] = NCI Yeast Anticancer Drug Screen. Data for the sgs1 mgt1 strain (AID 161);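 note: 0% = growth of cultures given vehicle only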; settings: S. cerevisiae sgs1 mgt1 strain, at 50.0 µM, stronger effect = higher value
Method in brief: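 Yeast cells carrying a defined DNA-repair defect were exposed to test compounds. Growth inhibition was measured relative to vehicle-treated controls.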

[4] = NCI Yeast Anticancer Drug Screen. Data for the cln2 rad14 strain (AID 165);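 note: 0% = growth equal to vehicle treated cultures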; settings: S. cerevisiae cln2 rad14 strain, at 50.0 µM, stronger effect = higher value
Method in brief: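 Yeast carrying cln2 and rad14 alterations (cell cycle control and DNA damage repair) were exposed to compounds. Growth inhibition was measured against vehicle-treated controls.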

[5] = NCI Yeast Anticancer Drug Screen. Data for the bub3 strain (AID 167); settings: S. cerevisiae bub3 mutant strain, at 50.0 µM, stronger effect = higher value
Method in brief: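 Mutant yeast screening strain plus compound; vehicle-treated cultures serve as the 0% inhibition reference.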

[6] = NCI Yeast Anticancer Drug Screen. Data for the mlh1 rad18 strain (AID 175); settings: S. cerevisiae mlh1 rad18 strain growth inhibition; at 50.0 µM; stronger effect = higher value
Method in brief: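 Growth inhibition of the yeast strain was measured after compound exposure and expressed relative to vehicle-treated controls. The strain carries defined defects in DNA damage repair.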

Measured: growth inhibition

N#Cc1c(Br)n(C2OC(CO)C(O)C2O)c2ncncc12 (stereo unspecified)
inactive: [1] 1.5% | [2] 7.5% | [3] 1.55% | [4] -0.05% | [5] 4.7% | [6] 2.7%

CCc1ccccc1-n1[nH]c(C)c(C=N)c1=O
inactive: [1] -8.2% | [2] -18.1% | [3] -18.2% | [4] -14.1% | [5] -16.7% | [6] -8.15%

Cc1ccc(C2C3CCC(=O)C=C3CN2C=O)cc1O (stereo unspecified)
inactive: [1] 10.2% | [2] 8.4% | [3] -3.2% | [4] -44.6% | [5] -2.6% | [6] 12.8%

C[N+](C)(C)CBr
inactive: [1] 36.8% | [2] -11% | [3] -21.5% | [4] -40.6% | [5] 4.75% | [6] -37.2%

Cc1nc2c(N)cc(Cl)cc2[nH]1
inactive: [1] 13.2% | [2] 13.3% | [3] 19.6% | [4] 8.25% | [5] -7.3% | [6] 7.75%

C1CCC(CCC2CCCC[N-]2)[N-]C1.[I][Co][I] (stereo unspecified)
inactive: [1] 48.3% | [2] 27.9% | [3] 47% | [4] -3% | [5] 33.7% | [6] 43.5%

O=C(O)CCc1cccc2ccccc12
inactive: [1] 30.1% | [2] 10.8% | [3] 32.7% | [4] 14.4% | [5] 3.35% | [6] 35.3%

CC(C)(C)CC(C)(C(=O)O)C(C)(C)C (stereo unspecified)
inactive: [1] 4% | [2] 9.25% | [3] -3.25% | [4] -12.6% | [5] 3.15% | [6] 14.7%

CC(=O)OCC1OC(n2ccc(=O)[nH]c2=O)CC1N=[N+]=[N-] (stereo unspecified)
inactive: [1] -25.1% | [2] 8.7% | [3] 1.05% | [4] -48.3% | [5] 13.3% | [6] 0.35%

CC(=O)Nc1cscc1NC(C)=O
inactive: [1] -3.8% | [2] -10.7% | [3] 6.05% | [4] -0.2% | [5] 16.9% | [6] -9.5%

CCCCCn1cnc2cc(N3CCOCC3)c([N+](=O)[O-])cc2c1=O
inactive: [1] 4.9% | [2] 34.9% | [3] 5.75% | [4] 8.2% | [5] 18.2% | [6] 14.3%

N=C(N)C(N=Nc1ccccc1)C(=N)N (stereo unspecified)
inactive: [1] -25.4% | [2] -7.45% | [3] -22.1% | [4] -33.5% | [5] -25.5% | [6] -16%

Nc1cc(NC(=O)CO)cc(C(=O)O)c1
inactive: [1] 14.2% | [2] -1.15% | [3] -1% | [4] -0.4% | [5] 4.05% | [6] 7.1%

CC(C)c1ccc(/C=C/C(=O)c2ccc(F)cc2)cc1
inactive: [1] 14.6% | [2] 13.5% | [3] 16.5% | [4] 10.1% | [5] 5.05% | [6] 17.6%

O=C(/C=C/c1ccccc1)NN1CCOCC1
inactive: [1] 13.5% | [2] 3.25% | [3] 24.1% | [4] -34.5% | [5] 6.55% | [6] -2.95%

Nc1nnc(-c2ccc(Nc3nc4ccccc4[nH]3)c([N+](=O)[O-])c2)s1
inactive: [1] 7% | [2] 1.4% | [3] 27.7% | [4] 15.3% | [5] 3.15% | [6] 14.1%

O=C(O)Cc1cc(=O)[nH]n(-c2ccccc2)c1=O
inactive: [1] 14.2% | [2] 8.6% | [3] -1.3% | [4] 10% | [5] -4.65% | [6] 13.8%

ClCC1CCN(Cc2ccccc2)CC1
inactive: [1] -4.5% | [2] 13.9% | [3] 6.7% | [4] -17.4% | [5] -10.5% | [6] 6.9%

CN(C)CCOC(=O)c1cccc(CCl)c1
inactive: [1] 15.9% | [2] 6.3% | [3] 5.75% | [4] 44.4% | [5] 25.4% | [6] 7.95%

Cc1cccc(-c2nnc(N)o2)c1[N+](=O)[O-]
inactive: [1] -36% | [2] -9.6% | [3] -10.6% | [4] 1.75% | [5] -11.4% | [6] -16.4%

F[B-](F)(F)[NH2+]c1ccc(-c2ccc([NH2+][B-](F)(F)F)c(Cl)c2)cc1Cl
inactive: [1] 35.1% | [2] 8.15% | [3] 42.3% | [4] 38% | [5] 19.9% | [6] 10.7%
